39 compounds from ChEMBL document CHEMBL3988442, “University of Dundee, Small-Polar-MMV Screening Library” (2021) can be followed below.

Each structure is given as a SMILES string.

For this assay, the target named is AMP-activated protein kinase, AMPK (Homo sapiens) (UniProt P54646+O43741+P54619+Q9UGJ0+Q9Y478+Q13131+Q9UGI9). The assay can be described thus: AMP-dependent Kinase enzyme assay. An in vitro enzyme assay that detects ADP turnover that is directly proportional to AMPK activity. This uses naive AMPK that is activated during the assay with MK-8722. It is filed as functional. Also on record: scale not given: direction of the effect not stated beside the values. The note with it: 30 µM.
In the case of `Cc1nnc(NC(=O)c2c3c(nn2C2CCS(=O)(=O)C2)CCC3)s1` (centres undefined), the Percent Effect is -6.11%. The figure for `COc1ccccc1C(C)(C)NC(=O)c1cc(NC(C)=O)ccc1F` is -6.77%; for `O=C(OCC1CCCN1)c1cccc(NC(=O)c2ccco2)c1` (centres undefined) it is -4.3%. As for `CCc1nnc(NC(=O)c2c3c(nn2C2CCS(=O)(=O)C2)CCC3)s1` (centres undefined), the Percent Effect is -8.02%. The figure for `CSCCC(=O)N1CCN(CC(C)(C)O)CC1` is -5.46%; for `Cc1nc(C)c(C(C)NCc2cnc(N3CCOCC3)nc2)s1` (centres undefined) it is 7.71%; for `CNC(=O)C1CCN(c2ncnc3c2CCN(C(=O)C2CC2)C3)C1` (centres undefined) it is 2.51%.

As for `CCOCc1ccc(NC(=O)N2CCOC3(CCC3)C2)cc1`, the Percent Effect is -2.16%.

Take `O=C(NCC1CCOC1)c1cc(-c2ccc(F)cc2)[nH]n1` (centres undefined): the Percent Effect was -0.741%. In the case of `COCCCC1(CO)CCCN(C(=O)c2cnc3c(c2)CCCC3)C1` (centres undefined) it was -2.32%; in that of `Cc1nc(CNC(=O)Nc2c(C)n[nH]c2C)cs1`, -7.09%; in that of `Cc1cncc(C2CCN(Cc3ccc(S(C)(=O)=O)cc3)CC2)n1`, 5.76%. For `O=S(=O)(Cc1nc(C2CC2)no1)c1cc(F)ccc1F`, the Percent Effect turned out to be 8.83%. In the case of `CS(=O)(=O)CCN1CCSCC1c1ccc(Cl)cc1` (centres undefined), the Percent Effect was -2.02%.

In the case of `CC(NC(=O)N1CCCCCC1)c1ccc(S(N)(=O)=O)cc1` (centres undefined), the Percent Effect turned out to be 5.75%.

For the compound `O=C(c1coc(-c2ccccc2)n1)N1CCCCC1`, the Percent Effect was determined as 0.702%.

Consider `Cc1ccc(-c2nc(CC3CCN(C)CC3)no2)cc1N1CCNC1=O`, for which the Percent Effect turned out to be 11.1%. With `CS(=O)(=O)c1ccc(NC(=O)NCCC2=CCCCC2)cc1`, the Percent Effect is -2.69%.

As to `O=S(=O)(NCc1ccnc(-n2ccnc2)c1)c1cncc(F)c1`, the Percent Effect is -5.49%. The figure for `COCCCN1CC2(CCCN(CCn3cc(Cl)cn3)C2)CCC1=O` (centres undefined) is 5.56%; for `Cc1noc(C)c1S(=O)(=O)N1CCC(n2cccn2)CC1` it is -5.45%; for `CCn1cc(S(=O)(=O)Nc2ccc3[nH]c(C4CCC4)nc3c2)cn1` it is 2.5%. With `CCN1CCC(CC(=O)NCCc2nc(C)cc(C)n2)CC1`, the Percent Effect stood at 1.66%. In the case of `Cc1cncnc1C1CCN(C(=O)C2(C)CCCCN2C)CC1` (centres undefined), the Percent Effect was 17%. In the case of `CC(C)Cc1noc(CC2CCS(=O)(=O)C2)n1` (centres undefined), the Percent Effect was -13.3%.

With `CCc1nc(C)c(CN2CCOC(Cc3ccccc3Cl)C2)[nH]1` (centres undefined), the Percent Effect is -2.77%.

For `CCOc1ccccc1-n1c(C2CC(=O)N(C)C2)n[nH]c1=O` (centres undefined), the Percent Effect stood at 7.89%. Take `Cn1ncc2c(NC3CCSC3)nc(-c3ccncc3)nc21` (centres undefined): the Percent Effect came to 9.02%. Take `Cc1c(NC(=O)N(C)CCn2cnnc2)cccc1OC1CCCC1`: the Percent Effect was -2.5%. The figure for `CC(C)[C@@H]1CN(C(=O)CN(C)Cc2ccc(F)cc2)C[C@H]1C(=O)O` is 0.85%. In the case of `Cc1cc(N2CCC(n3cc(CN4CCC[C@@H]4CO)nn3)CC2)ccn1` it was -0.25%.

`O=C(CCn1cnnn1)N1CCCC(CO)(CCCc2ccccc2)C1` (centres undefined): the Percent Effect is 0.115%. As for `O=C1NCCN(C(=O)CCN2CCCO2)C1c1cccc(F)c1` (centres undefined), the Percent Effect was -5.73%. On to `CS(=O)(=O)c1ccc(Cl)c(C(=O)NCCC2=CCCCC2)c1`, for which the Percent Effect was -0.566%. With `Cc1cc(C(=O)Nc2ccc(OCCN3CCN(C)CC3)cc2)[nH]n1`, the Percent Effect is 14.7%. The figure for `O=C(CCn1cccn1)NCCOc1ncc(Cl)cc1Cl` is 2.54%; for `Cc1cc(CN2CCC(C3CCN(CCc4ccccc4)CC3)C2)[nH]n1` (centres undefined) it is -4.05%. Turning to `COCc1nc2cc3c(cc2c(=O)o1)OCCCO3`, the Percent Effect is -7.41%. With `CCc1oc(C(=O)NC(C)c2ncn[nH]2)cc1CN1CCCC1` (centres undefined), the Percent Effect was -1.83%.
